Among the data in PubChem BioAssay (EPA / NIEHS) are outcome and AC50 values, retold here.

The source made the active and inactive calls. Rule for the calls: active = hit-call score of the fitted dose curve at least 0.9, where 1 is the maximum; inactive = score below 0.9.

Holding throughout (conditions): mRNA level, 48 h; actives raise or lower the signal
Read-out in assay [1]: Nuclear factor NF-kappa-B p105 subunit (Homo sapiens) (UniProt P19838)
Put plainly: LTEA_HepaRG_NFKB1: Life Technologies and Expression Analysis (LTEA) Assay for Nuclear Factor Kappa B Subunit 1 (NFKB1) using HepaRG (AID 2283521).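 Note: TaqMan qRT-PCR transcript normalised to ACTB GAPDH and POLR2A housekeeping genes.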 In a few lines: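 Human HepaRG cells receive eight half-log concentrations, highest 100 uM, for 48 h. NFKB1 expression is then quantified by qRT-PCR and analysed for up- or down-regulation relative to 0.5% DMSO vehicle.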

Read-out in assay [2]: Phosphatase and tensin (PTEN), PTEN (gene 5728)
Briefly: LTEA_HepaRG_PTEN: Life Technologies and Expression Analysis (LTEA) Assay for Phosphatase and tensin (PTEN) using HepaRG (AID 2283523). In short, it runs like this:
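HepaRG cells, 48 h after plating, exposed in duplicate for 48 h in serum-free induction medium to 8 half-log concentrations up to 100 uM (0.5% DMSO). PTEN mRNA by qRT-PCR, normalized to ACTB, GAPDH, POLR2A; bidirectional fit versus DMSO.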

Read-out in assay [3]: solute carrier (SLC22A1), SLC22A1 (gene 6580)
Briefly: LTEA_HepaRG_SLC22A1: Life Technologies and Expression Analysis (LTEA) Assay for solute carrier (SLC22A1) using HepaRG (AID 2283524). In short, it runs like this: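 Differentiated human HepaRG cells in serum-free induction medium, exposed 48 h in duplicate to 8-point half-log series from 100 µM top in 0.5% DMSO. SLC22A1 mRNA by TaqMan qRT-PCR normalized to ACTB, GAPDH, POLR2A; bidirectional fit versus DMSO.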

Read-out in assay [4]: Pyruvate Dehydrogenase Kinase 4 (PDK4), PDK4 (gene 5166)
Put plainly: LTEA_HepaRG_PDK4: Life Technologies and Expression Analysis (LTEA) Assay for Pyruvate Dehydrogenase Kinase 4 (PDK4) using HepaRG (AID 2283525). In a few lines:
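HepaRG cells plated 48 h, then switched to serum-free induction medium and exposed in duplicate for 48 h to 8 half-log concentrations from 100 uM in 0.5% DMSO. PDK4 mRNA measured by qRT-PCR, normalized to ACTB, GAPDH and POLR2A; bidirectional fit versus DMSO.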

Read-out in assay [5]: NAD(P)H dehydrogenase [quinone] 1 (NQO1), NQO1 (gene 1728)
Briefly: LTEA_HepaRG_NQO1: Life Technologies and Expression Analysis (LTEA) Assay for NAD(P)H dehydrogenase [quinone] 1 (NQO1) using HepaRG (AID 2283526). In a few lines:
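Human HepaRG hepatic cells received chemicals for 48 h in serum-free induction medium with 0.5% DMSO, up to 100 uM. Expression was assessed by TaqMan qRT-PCR against housekeeping controls and fitted bidirectionally against DMSO.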

Read-out in assay [6]: Nuclear factor erythroid 2-related factor 2 (Homo sapiens) (UniProt Q16236)
Put plainly: LTEA_HepaRG_NFE2L2: Life Technologies and Expression Analysis (LTEA) Assay for Nuclear factor erythroid 2-related factor 2 (NFE2L2) Transcription Factor using HepaRG (AID 2283527).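 For outcome: TaqMan qRT-PCR transcript level normalised to ACTB GAPDH and POLR2A housekeeping genes.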 In a few lines: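 Differentiated human HepaRG cells, serum-free induction medium, exposed 48 h in duplicate to eight half-log concentrations up to 100 uM in 0.5% DMSO. NFE2L2 mRNA by Fluidigm TaqMan qRT-PCR, normalised to ACTB, GAPDH, POLR2A; bidirectional change versus DMSO.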

Read-out in assay [7]: succinate dehydrogenase complex iron sulfur subunit B (SDHB), SDHB (gene 6390)
Put plainly: LTEA_HepaRG_SDHB: Life Technologies and Expression Analysis (LTEA) Assay for succinate dehydrogenase complex iron sulfur subunit B (SDHB) using HepaRG (AID 2283528). In a few lines:
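A human HepaRG culture in serum-free induction medium received test chemicals for 48 h over an eight-point range capped at 100 uM. SDHB expression change was quantified by qRT-PCR.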

Read-out in assay [8]: Signal transducer and activator of transcription 3 (Homo sapiens) (UniProt P40763)
Put plainly: LTEA_HepaRG_STAT3: Life Technologies and Expression Analysis (LTEA) Assay for Signal transducer and activator of transcription (STAT3) using HepaRG (AID 2283529). In short, it runs like this:
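Differentiated HepaRG cells, serum-free induction medium, dosed 48 h in duplicate, 8 half-log concentrations from 100 uM in 0.5% DMSO. STAT3 mRNA by qRT-PCR, normalised to ACTB, GAPDH, POLR2A; bidirectional fit versus DMSO.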

Read-out in assay [9]: solute carrier (SLCO1B1), SLCO1B1 (gene 10599)
Put plainly: LTEA_HepaRG_SLCO1B1: Life Technologies and Expression Analysis (LTEA) Assay for solute carrier (SLCO1B1) using HepaRG (AID 2283530). In short, it runs like this:
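Gain or loss of SLCO1B1 mRNA is fitted against the 0.5% DMSO vehicle in human HepaRG liver cells treated 48 h at up to 100 uM in half-log steps. Expression comes from qRT-PCR normalized to endogenous controls.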

Read-out in assay [10]: sulfotransferase 2A1 (SULT2A1), SULT2A1 (gene 6822)
Put plainly: LTEA_HepaRG_SULT2A1: Life Technologies and Expression Analysis (LTEA) Assay for sulfotransferase 2A1 (SULT2A1) using HepaRG (AID 2283531). In a few lines:
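Cells were plated and cultured 48 h, switched to serum-free induction medium, then dosed in duplicate for 48 h (8 concentrations, max 100 uM). RNA was isolated and SULT2A1 expression measured by qRT-PCR; gain or loss of signal fitted relative to DMSO.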

Read-out in assay [11]: Transforming Growth Factor (TGFB1), TGFB1 (gene 7040)
Briefly: LTEA_HepaRG_TGFB1: Life Technologies and Expression Analysis (LTEA) Assay for Transforming Growth Factor (TGFB1) Transporter using HepaRG (AID 2283533). In short, it runs like this:
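Expression change of TGFB1 in human HepaRG cells is measured after a 48 h chemical exposure, up to 100 uM in 0.5% DMSO vehicle. Curves are fitted in both directions relative to the DMSO baseline.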

Read-out in another assay: TIMP1, TIMP1 (gene 7076)
Put plainly: LTEA_HepaRG_TIMP1: Life Technologies and Expression Analysis (LTEA) Assay for TIMP1 using HepaRG (AID 2283534).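 Note: TaqMan qRT-PCR signal normalized to ACTB GAPDH and POLR2A housekeeping genes.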 In a few lines: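 We dosed human liver HepaRG cultures for 48 hours with up to 100 uM test chemical and measured TIMP1 expression by qRT-PCR. Activity in either direction is fitted relative to the 0.5% DMSO vehicle.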

Read-out in assay [12]: Tumor necrosis factor receptor 1 (TNFRSF1A), TNFRSF1A (gene 7132)
Put plainly: LTEA_HepaRG_TNFRSF1A: Life Technologies and Expression Analysis (LTEA) Assay for Tumor necrosis factor receptor 1 (TNFRSF1A) using HepaRG (AID 2283535). In a few lines:
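Expression of TNFRSF1A in human HepaRG liver cells was measured by qRT-PCR 48 h after chemical dosing (maximum 100 uM). Bidirectional curve fitting used 0.5% DMSO as baseline.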

Read-out in assay [13]: Thyroid Hormone Responsive (THRSP), THRSP (gene 7069)
Put plainly: LTEA_HepaRG_THRSP: Life Technologies and Expression Analysis (LTEA) Assay for Thyroid Hormone Responsive (THRSP) using HepaRG (AID 2283536). In a few lines:
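Differentiated HepaRG cells treated 48 h in serum-free induction medium with 8 half-log concentrations up to 100 uM (0.5% DMSO), duplicates. THRSP mRNA by TaqMan qRT-PCR normalised to ACTB, GAPDH, POLR2A; bidirectional fit versus DMSO.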

Read-out in assay [14]: Cellular tumor antigen p53 (Homo sapiens) (UniProt P04637)
Put plainly: LTEA_HepaRG_TP53: Life Technologies and Expression Analysis (LTEA) Assay for Tumor Protein P53 (TP53) using HepaRG (AID 2283537). In a few lines: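 Gain or loss of TP53 mRNA signal is scored relative to 0.5% DMSO after 48 h chemical treatment of HepaRG liver cells, tested in duplicate at eight half-log concentrations up to 100 uM.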

Read-out in assay [15]: UDP glucuronosyltransferase (UGT1A1), UGT1A1 (gene 54658)
Put plainly: LTEA_HepaRG_UGT1A1: Life Technologies and Expression Analysis (LTEA) Assay for UDP glucuronosyltransferase (UGT1A1) using HepaRG (AID 2283538). In short, it runs like this: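 Human liver HepaRG cultures receive test chemical for 48 h, up to 100 uM in 0.5% DMSO, with phenobarbital induction controls. UGT1A1 mRNA is measured by qRT-PCR and normalized to ACTB, GAPDH and POLR2A.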

Read-out in assay [16]: UDP glucuronosyltransferase (UGT1A6), UGT1A6 (gene 54578)
Put plainly: LTEA_HepaRG_UGT1A6: Life Technologies and Expression Analysis (LTEA) Assay for UDP glucuronosyltransferase (UGT1A6) using HepaRG (AID 2283539). In short, it runs like this: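 Endpoint is UGT1A6 transcript induction or loss in a human liver cell line, quantified by TaqMan qRT-PCR 48 h after dosing. Concentrations ran from 100 uM downward in half-log steps in 0.5% DMSO; activity was fitted in both directions versus vehicle.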

Read-out in assay [17]: X-box binding protein 1 (XBP1), XBP1 (gene 7494)
Put plainly: LTEA_HepaRG_XBP1: Life Technologies and Expression Analysis (LTEA) Assay for X-box binding protein 1 (XBP1) using HepaRG (AID 2283540). In a few lines: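 Human HepaRG monolayers receive test chemical for 48 h across an eight-point half-log series starting at 100 uM. XBP1 mRNA gain or loss is scored against DMSO by qRT-PCR.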

Read-out in assay [18]: Protein phosphatase 2A (PPP2R4), PTPA (gene 5524)
Put plainly: LTEA_HepaRG_PPP2R4: Life Technologies and Expression Analysis (LTEA) Assay for Protein phosphatase 2A (PPP2R4) using HepaRG (AID 2283522). In short, it runs like this: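 Gene-expression endpoint in HepaRG hepatic cells: 48 h treatment across eight half-log concentrations up to 100 uM in 0.5% DMSO. PPP2R4 mRNA by qRT-PCR, normalized to three endogenous control genes.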

Read-out in assay [19]: Transforming Growth Factor (TGFA), TGFA (gene 7039)
Put plainly: LTEA_HepaRG_TGFA: Life Technologies and Expression Analysis (LTEA) Assay for Transforming Growth Factor (TGFA) using HepaRG (AID 2283532). In a few lines:
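Differentiated HepaRG cells exposed 48 hours in serum-free induction medium, 0.5% DMSO vehicle, 8-point half-log series from 100 uM, in duplicate. TGFA mRNA by TaqMan qRT-PCR, normalised to ACTB, GAPDH, POLR2A; bidirectional fit versus DMSO.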

Chain of Signal transducer and activator of transcription 3 (Homo sapiens) (P40763 whole entry, looked up): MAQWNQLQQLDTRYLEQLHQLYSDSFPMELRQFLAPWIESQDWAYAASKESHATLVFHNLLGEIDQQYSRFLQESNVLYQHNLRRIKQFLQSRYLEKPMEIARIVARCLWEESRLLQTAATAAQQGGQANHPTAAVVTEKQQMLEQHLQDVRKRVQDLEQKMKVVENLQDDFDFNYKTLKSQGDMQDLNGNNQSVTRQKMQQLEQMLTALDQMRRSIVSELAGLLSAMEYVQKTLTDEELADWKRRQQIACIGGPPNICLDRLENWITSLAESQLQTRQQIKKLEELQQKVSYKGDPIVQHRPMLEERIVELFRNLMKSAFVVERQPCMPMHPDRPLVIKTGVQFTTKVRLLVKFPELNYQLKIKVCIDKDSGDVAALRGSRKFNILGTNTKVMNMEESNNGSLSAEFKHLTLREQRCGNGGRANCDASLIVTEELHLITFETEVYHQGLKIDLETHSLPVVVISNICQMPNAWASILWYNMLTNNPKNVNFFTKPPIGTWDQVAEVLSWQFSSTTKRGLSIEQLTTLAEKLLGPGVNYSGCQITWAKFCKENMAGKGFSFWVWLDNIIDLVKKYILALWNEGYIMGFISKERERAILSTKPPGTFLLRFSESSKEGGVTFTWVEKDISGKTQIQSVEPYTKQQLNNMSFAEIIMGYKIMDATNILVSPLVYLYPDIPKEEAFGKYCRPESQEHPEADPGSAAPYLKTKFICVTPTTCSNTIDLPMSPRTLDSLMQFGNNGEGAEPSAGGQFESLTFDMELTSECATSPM
Chain of Nuclear factor erythroid 2-related factor 2 (Homo sapiens) (Q16236 whole entry, looked up): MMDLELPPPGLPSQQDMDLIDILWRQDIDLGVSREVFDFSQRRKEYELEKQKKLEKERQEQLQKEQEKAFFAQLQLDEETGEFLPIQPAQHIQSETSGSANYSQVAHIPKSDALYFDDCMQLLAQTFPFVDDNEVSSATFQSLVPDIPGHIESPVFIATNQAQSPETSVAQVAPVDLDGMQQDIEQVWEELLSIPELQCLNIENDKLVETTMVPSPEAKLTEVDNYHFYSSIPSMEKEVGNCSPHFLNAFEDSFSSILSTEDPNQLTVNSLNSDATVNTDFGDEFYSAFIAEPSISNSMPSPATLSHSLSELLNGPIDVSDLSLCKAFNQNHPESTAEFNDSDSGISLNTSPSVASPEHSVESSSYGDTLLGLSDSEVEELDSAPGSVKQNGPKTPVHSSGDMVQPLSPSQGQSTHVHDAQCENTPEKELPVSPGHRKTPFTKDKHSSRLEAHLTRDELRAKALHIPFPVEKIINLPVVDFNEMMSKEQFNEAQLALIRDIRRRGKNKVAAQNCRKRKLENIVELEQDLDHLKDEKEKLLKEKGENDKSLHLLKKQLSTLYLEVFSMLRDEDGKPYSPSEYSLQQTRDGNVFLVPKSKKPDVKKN
Chain of Nuclear factor NF-kappa-B p105 subunit (Homo sapiens) (P19838 whole entry, looked up): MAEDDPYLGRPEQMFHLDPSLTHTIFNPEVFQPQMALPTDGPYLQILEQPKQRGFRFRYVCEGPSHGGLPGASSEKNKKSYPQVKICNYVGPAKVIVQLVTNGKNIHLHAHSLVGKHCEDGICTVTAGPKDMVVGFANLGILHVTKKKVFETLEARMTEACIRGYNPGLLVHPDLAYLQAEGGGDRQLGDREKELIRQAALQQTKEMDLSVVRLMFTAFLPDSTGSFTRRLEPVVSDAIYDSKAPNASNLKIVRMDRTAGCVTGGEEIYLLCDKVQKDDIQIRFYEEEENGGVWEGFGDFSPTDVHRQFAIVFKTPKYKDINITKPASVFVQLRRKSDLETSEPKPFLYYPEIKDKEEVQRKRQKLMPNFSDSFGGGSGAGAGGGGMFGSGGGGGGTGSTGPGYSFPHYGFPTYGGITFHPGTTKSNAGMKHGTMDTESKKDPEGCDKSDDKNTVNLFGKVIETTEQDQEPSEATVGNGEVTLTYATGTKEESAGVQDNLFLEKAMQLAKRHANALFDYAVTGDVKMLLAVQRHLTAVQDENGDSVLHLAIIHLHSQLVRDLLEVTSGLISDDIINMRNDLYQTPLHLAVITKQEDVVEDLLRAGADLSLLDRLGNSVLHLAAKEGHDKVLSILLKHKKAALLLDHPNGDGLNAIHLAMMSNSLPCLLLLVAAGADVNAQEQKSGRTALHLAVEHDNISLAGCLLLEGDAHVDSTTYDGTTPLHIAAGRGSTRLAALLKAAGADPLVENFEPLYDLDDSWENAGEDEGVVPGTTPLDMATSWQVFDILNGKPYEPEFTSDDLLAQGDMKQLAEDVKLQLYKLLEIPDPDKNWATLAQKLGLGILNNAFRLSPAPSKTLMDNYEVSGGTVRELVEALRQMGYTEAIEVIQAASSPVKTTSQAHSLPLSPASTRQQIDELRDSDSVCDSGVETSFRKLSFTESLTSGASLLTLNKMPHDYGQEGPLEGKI
Chain of Cellular tumor antigen p53 (Homo sapiens) (P04637 whole entry, looked up): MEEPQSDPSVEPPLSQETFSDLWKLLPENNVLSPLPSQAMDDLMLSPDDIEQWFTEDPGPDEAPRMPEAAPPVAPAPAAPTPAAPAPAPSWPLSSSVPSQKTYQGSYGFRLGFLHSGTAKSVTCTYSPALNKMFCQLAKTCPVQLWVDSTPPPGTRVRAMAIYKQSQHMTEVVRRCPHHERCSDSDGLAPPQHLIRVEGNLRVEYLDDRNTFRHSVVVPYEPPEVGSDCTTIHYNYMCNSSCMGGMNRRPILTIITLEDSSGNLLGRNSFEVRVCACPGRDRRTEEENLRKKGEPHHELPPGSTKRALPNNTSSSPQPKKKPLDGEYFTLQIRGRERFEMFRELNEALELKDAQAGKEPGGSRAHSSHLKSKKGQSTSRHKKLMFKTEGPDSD

Consider `OCCC(F)(F)C(F)(F)C(F)(F)C(F)(F)C(F)(F)C(F)(F)C(F)(F)C(F)(F)F`, for which the result in assay [1], in [2], in [3], in assay [4], in assay [5] and in assay [6] was inactive. For the same compound, the outcome in assay [7] is “inactive”; in [8] it was “inactive”; in assay [9] it was “inactive”; in assay [10], “inactive”; in assay [11] it was “inactive”; with TIMP1, TIMP1 (gene 7076), “inactive”. The call in assay [12], in assay [13], in [14], in [15], in assay [16] and in assay [17] was inactive.

Take `COC(=O)CCCCC(=O)OC`: the call in [18], in assay [2], in assay [3], in assay [4], in assay [5] and in [6] was inactive. In addition, the outcome is “inactive” in [8]; “inactive” in assay [9]; “inactive” in assay [10]; “inactive” in assay [19]; “inactive” in [11]; “inactive” with TIMP1, TIMP1 (gene 7076). Also, the compound was classed as inactive in assay [12], in assay [13], in assay [15], in assay [16] and in [17].

As for `CCCCOCCO`, the compound was classed as inactive in assay [1], in [2], in assay [3], in assay [4], in assay [5] and in assay [6]. For the same compound, the outcome was “inactive” in assay [7]; “inactive” in [8]; “inactive” in assay [9]; “inactive” in [10]; “inactive” in assay [11]; “inactive” with TIMP1, TIMP1 (gene 7076). For the same compound, the result in assay [12], in assay [13], in assay [15], in assay [16] and in [17] was inactive.

One may read the AC50 as the concentration at which the activity in the assay is half-maximal. With `CCN(CC)CCNc1ccc(CNC=O)c2sc3ccc(OC)cc3c(=O)c12`, the AC50 in [2] was 50 µM (active); in assay [3], 13.9 µM (active); in [4], 44.3 µM (active); in [6], 87 µM (active); in assay [8] it was 83.4 µM (active); in assay [10], 76 µM (active). Moreover, the AC50 in assay [12] was 43.5 µM (active); in assay [13], 12.8 µM (active); in [15], 44 µM (active); in assay [16], 72 µM (active); in [17] it was 30.6 µM (active). Besides, the outcome was “inactive” in [5]; “inactive” in assay [7]; “inactive” in [9]; “inactive” in assay [11]; “inactive” in the assay with TIMP1, TIMP1 (gene 7076).
